PI5P4Ka inh – qHTS for Inhibitors of phosphatidylinositol 5-phosphate 4-kinase (PI5P4K). Phosphatidylinositol 5-phosphate 4-kinase type-2 alpha (Homo sapiens), P48426. PI5P4Kalpha enzyme, ADP-Glo luminescence, 60 min; stronger effect = lower value. max response, %. actives 1.2% (n = 330,000); active means max response of -50% or lower; inconclusive means between -30% and -50%; inactive means -30% or higher; further: value at the top dose of about 77 µM; on the % scale 0 is the no-effect control and ±100 the full control effect
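Human PI5P4Kalpha with substrate in 0.038 M HEPES pH 7.4, 0.28 mM EGTA, 0.1% CHAPS, 5% DMSO; reaction started with 5 microM ATP (final), 60 min at room temperature. ADP formed read by ADP-Glo luminescence.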
JMJD2A Tudor – qHTS Assay for Inhibitors of JMJD2A-Tudor Domain; Lysine-specific demethylase 4A (Homo sapiens), O75164; AlphaScreen JMJD2A-Tudor / H3K4me3 peptide binding; Potency, µM (titrated, usually from 114 µM), inactives show at the highest dose activity change, negative = inhibition, most hits filed as inhibitors; actives 4.4% (n = 390,000); AID 504339, 2011; further: potency means the concentration at half of the fitted maximal effect; on the % scale 0 is the no-effect control and ±100 the full control effect; nearly all actives have a fitted effect of over 50% in size
L3MBTL1 inh – qHTS Assay for the Inhibitors of L3MBTL1 | Lethal(3)malignant brain tumor-like protein 1 (Homo sapiens), Q9Y468 | AlphaScreen L3MBTL1–H3K9me1 peptide binding | Potency, µM (highest dose often 57.1 µM), without a hit: at the highest dose activity, negative = inhibition, usual class: inhibitors | actives 0.66% (n = 230,000) | AID 485360, 2010; further: potency means the concentration at half of the fitted maximal effect; on the % scale 0 is the no-effect control and ±100 the full control effect; nearly all actives have a fitted effect of over 60% in size
Target sequence (Q9Y468 whole entry, looked up): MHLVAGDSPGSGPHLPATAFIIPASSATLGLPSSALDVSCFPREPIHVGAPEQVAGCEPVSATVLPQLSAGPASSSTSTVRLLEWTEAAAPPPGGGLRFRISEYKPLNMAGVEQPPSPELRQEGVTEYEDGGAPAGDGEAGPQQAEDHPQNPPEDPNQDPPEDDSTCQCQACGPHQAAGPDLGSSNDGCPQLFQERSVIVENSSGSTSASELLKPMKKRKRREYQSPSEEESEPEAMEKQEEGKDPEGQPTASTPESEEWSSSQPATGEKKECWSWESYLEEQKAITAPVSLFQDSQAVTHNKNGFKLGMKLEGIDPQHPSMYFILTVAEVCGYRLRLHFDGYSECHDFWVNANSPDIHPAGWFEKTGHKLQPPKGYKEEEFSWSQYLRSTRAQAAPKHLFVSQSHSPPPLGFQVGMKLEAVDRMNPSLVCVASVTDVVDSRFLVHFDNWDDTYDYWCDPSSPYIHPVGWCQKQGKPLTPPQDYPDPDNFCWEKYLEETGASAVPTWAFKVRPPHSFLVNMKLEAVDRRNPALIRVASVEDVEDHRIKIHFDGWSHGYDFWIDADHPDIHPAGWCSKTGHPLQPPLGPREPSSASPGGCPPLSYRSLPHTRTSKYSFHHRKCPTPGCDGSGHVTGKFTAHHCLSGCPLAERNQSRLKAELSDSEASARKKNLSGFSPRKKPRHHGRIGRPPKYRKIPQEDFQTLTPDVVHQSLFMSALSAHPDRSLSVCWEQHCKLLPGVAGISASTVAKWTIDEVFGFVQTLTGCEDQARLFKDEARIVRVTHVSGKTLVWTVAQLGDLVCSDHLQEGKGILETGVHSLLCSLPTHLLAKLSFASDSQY
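L3MBTL1 (50 nM) pre-complexed 30 min with biotinylated H3(1-15)K9me1 peptide (75 nM), then compounds added for 30 min at room temperature; AlphaScreen streptavidin donor/nickel chelate acceptor beads (10 ug/mL final) read after 30 min dark incubation.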
BAZ2B block – qHTS Assay for Inhibitors of BAZ2B; AlphaScreen BAZ2B-H3K14Ac peptide displacement; Potency, µM (top dose mostly 114 µM), for the others: top-dose activity change, negative = inhibition, actives largely listed as inhibitors; actives 4.4% (n = 360,000); further: potency means the concentration at half of the fitted maximal effect; on the % scale 0 is the no-effect control and ±100 the full control effect; nearly all actives have a fitted effect of over 60% in size
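AlphaScreen luminescence quantifies BAZ2B engagement of H3K14Ac peptide; the protein and biotinylated peptide are both at 50 nM final, buffer PBS pH 7.4 with 0.01% Tween-20, all steps at room temperature.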
G9a inh – qHTS Assay for Inhibitors of Histone Lysine Methyltransferase G9a; Histone-lysine N-methyltransferase EHMT2 (Homo sapiens), Q96KQ7; G9a H3K9 monomethylation, AlphaScreen, 2 h; Potency, µM (series often up to 102 µM), inactives show top-dose activity, negative = inhibition, most hits filed as inhibitors; actives 8.8% (n = 350,000); AID 504332, 2011; further: potency means the concentration at half of the fitted maximal effect; on the % scale 0 is the no-effect control and ±100 the full control effect; nearly all actives have a fitted effect of over 75% in size
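G9a (20 nM) was preincubated 15 min with compound, then reacted 2 h at room temperature with 500 nM biotin-H3K9 peptide and 20 µM SAM. Monomethyl-H3K9 detected by AlphaScreen using anti-H3K9me1 antibody.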
HP1b chromo inh – HTS for Inhibitors of HP1-beta Chromodomain Interactions with Methylated Histone Tails. AlphaScreen HP1-beta / biotin-H3K9me3 peptide binding. Chromobox protein homolog 1 (Homo sapiens), P83916. AID 540317, 2011. actives 0.56% (n = 390,000). Potency, µM (highest dose often 114 µM), for the others: at the highest dose activity change, negative = inhibition, most hits filed as inhibitors; further: potency means the concentration at half of the fitted maximal effect; nearly all actives have a fitted effect of over 70% in size
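HP1-beta protein (50 nM final) preincubated 30 min at room temperature with biotinylated H3(1-18)K9me3 peptide (50 nM) in PBS pH 7.4, 0.01% Tween-20, then compound added for 30 min. AlphaScreen streptavidin donor/nickel chelate acceptor beads (10 ug/mL final), 30 min dark, luminescence read.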
The depositor's hits bear a star; ? = inconclusive; nt = not tested or not shown; ! = a repeat was not active; [ ] = remark or other dose. Shown are actives, neighbours in structure and some others; about 11% of the full set was active somewhere. Unless noted, the call rests on the fitted dose curve; in most records, active means well fitted inhibition curve with a large enough effect; inconclusive means small, poorly fitted or top-dose-only effect; inactive means no such curve, though single readings can be large or run the other way.

SMILES	PI5P4Ka inh	JMJD2A Tudor	L3MBTL1 inh	BAZ2B block	G9a inh	HP1b chromo inh
COc1ccc(/C=c2/sc3nc(-c4ccccc4)c(-c4ccccc4)n3c2=O)cc1	2	-22%	-3%	?	14µM*	?
COc1ccccc1CCNCc1ccc(OC)c(OCc2ccccc2)c1	nt	3.2µM*	-1%	?	?	?
CCOC(=O)c1c(-c2ccc(C)cc2)csc1NC(=O)CCN1CCOCC1	0	6.3µM*	-9%	32µM*	10µM*	?
Cc1cccc(-n2c(CNC(=O)c3ccc(S(=O)(=O)N4CCCC4)cc3)n[nH]c2=S)c1	nt	10µM*	nt	-4%	0.71µM*	14%
CCOC(=O)CNC(=O)Nc1cc(C(=O)NCc2ccccc2OC)ccc1N1CCCC1	nt	-5%	nt	-3%	-2%[12.7 µM]	29%
Cn1c(O)c(/C=N/NC(=O)c2cc3ccccc3cc2O)c2ccccc21	-27	-8%	nt	6%	59%	49%
Cc1[nH][nH]c(=O)c1C(c1cc([N+](=O)[O-])ccc1O)c1c(C)[nH][nH]c1=O	-8	-12%	1%	-4%	22%	11%
CCN(CC)S(=O)(=O)c1cc(OC)ccc1N=Nc1ccc(O)c2ncccc12	-16	13µM*	nt	20µM*	8.9µM*	?
COc1ccccc1NS(=O)(=O)c1cc(NC(=O)C(C)C)ccc1N1CCCCC1	-4	?	5%	nt	8.9µM*	?
CCCCSc1nnc2n(-c3ccc(OC)cc3)c(=O)c3c4c(sc3n12)COC(C(C)C)C4 (stereo not given)	nt	-30%	nt	-6%	0%[59 µM]	20%
CCOc1ccc2nc(Cl)c(C3CC(c4ccc(C)cc4)=NN3C(=O)CCC(=O)O)cc2c1 (stereo not given)	nt	79µM*	nt	?	3%[59 µM]	-12%
CCc1ccccc1N1C(=O)N(Cc2cc(=O)n3ccccc3n2)c2ccccc2S1(=O)=O	nt	-13%	nt	-1%	3%[59 µM]	52%
CN(C)CCCN(C(=O)c1ccc(S(=O)(=O)N2CCCC2)cc1)c1nc2ccc(Br)cc2s1	-1	?	nt	?	50µM*	14%
Cc1ccc(CSCC(=O)N2CCN(c3ccccc3F)CC2)cc1	nt	9%	nt	8%	6%[59 µM]	85%
Nc1ccc(NC(=O)Nc2ccc(N)cc2)cc1	-20	-10%	4%	-17%	?	27%
COc1ccc(CNC(=O)C2CCN(c3nnc(-n4c(C)ccc4C)s3)CC2)c(OC)c1	nt	-35%	nt	-16%	4%[59 µM]	2%
CCCCN(CC)CCCNC(=O)c1ccc2c(c1)NC(=O)CN2C	nt	-15%	nt	1%	-28%[59 µM]	-13%
CCOc1ccc(NC(=O)Cn2sc3nc(C)cc(C)c3c2=O)cc1	-71*	0.89µM*	-4%	-37%	0.28µM*	5.6µM*
CCN(CC)S(=O)(=O)c1cccc2cccnc12	1	14%	nt	-5%	28%	22%
CC(C)CN1CCC(C(=O)N2CCN(c3ccccc3F)CC2)CC1	1	22µM*	5%	?	10µM*	?
Clc1ccccc1C(c1ccccc1)(c1ccccc1)n1ccnc1	-17	28µM*	?	22µM*	4%[59 µM]	-16%
Cc1cc(O)c(C(c2ccc(Cl)cc2)N2CCN(c3ccccc3)CC2)c(=O)n1Cc1ccco1 (stereo not given)	nt	-32%	nt	-25%	?	16%[57 µM]
COc1ccccc1N1CCN(C(=O)CC(NC(=O)c2ccccc2Cl)c2ccccc2)CC1 (stereo not given)	6	-8%	-1%	6%	45µM*	27%
CCOC(=O)N1CCC(NC(=O)c2cnn(-c3ccc(C)cc3)c2-n2cccc2)CC1	nt	-9%	nt	-14%	-20%[59 µM]	1%
CN(C)c1ccc(N/C(N)=N/c2nc(C(F)(F)F)cc(C(F)(F)F)n2)cc1	-1	-26%	nt	?	13µM*	-17%
SMILES	PI5P4Ka inh	JMJD2A Tudor	L3MBTL1 inh	BAZ2B block	G9a inh	HP1b chromo inh
CCC1Nc2ncnc(N3CCOCC3)c2N(Cc2ccccc2)C1=O (stereo not given)	-2	-21%	5%	2%	28%[2.33 µM]	36%
COc1cc2nc(NC(=O)c3ccc(S(=O)(=O)N4CCc5ccccc54)cc3)sc2cc1OC	nt	-31%	nt	-15%	6%[59 µM]	5%[57 µM]
COC(=O)c1c(-c2cccs2)csc1NC(=O)COc1ccc(C(C)(C)C)cc1	nt	-8%	nt	-15%	4µM*	-17%
O=C(NCc1ccc2c(c1)OCO2)c1cc([N+](=O)[O-])ccc1N1CCCCC1	4	-32%	-8%	-9%	45µM*	-2%
Cc1ccc(NC2CCCN(C(=O)c3cn4cccc(C)c4n3)C2)cc1C (stereo not given)	2	-18%	nt	-25%	?	6%
O=C(Nc1ccc(F)cc1)N1CCN(c2ncccn2)CC1	-1	-4%	1%	9%	4%	26%
Cc1ccc(CNC(=O)c2sc3nc4n(c(=O)c3c2C)CCCC4)cc1	nt	?	nt	50µM*	?	21%
O=C(Nc1cc(S(=O)(=O)N2CCOCC2)ccc1N1CCOCC1)c1cccs1	0	89µM*	5%	0%	14%[2.33 µM]	-21%
CCCCc1ccc(-c2nc(NC(=O)C3C4CCC(O4)C3C(=O)O)sc2C)cc1 (stereo not given)	nt	nt	-1%	?	50µM*	nt
Cc1cc([N+](=O)[O-])nn1CC(=O)NCCCN1CCOCC1	-1	-7%	nt	10%	-10%	20%
COc1ccc2c(c1)c1nnc(SCCN3CCOCC3)nc1n2C	nt	-14%	nt	nt	nt	16%
CCc1nnc(NC(=O)c2ccc(S(=O)(=O)N3CCCCC3)cc2)s1	-16	-12%	nt	-1%	-6%	-6%
COc1cc2ncc(C(=O)c3ccccc3)c(N3CCN(Cc4ccccc4)CC3)c2cc1OC	5	22µM*	-17%	?	35µM*	?
CCNC(=O)Nc1cc(S(=O)(=O)Nc2ccc(OC)cc2)ccc1N1CCOCC1	1	-5%	-4%	4%	18%[2.33 µM]	42%
CCCCCCCCCCCCC/C=C/[C@@H](O)[C@H](CO)NC(=O)CCCCCCCCCCCCCCC	nt	nt	nt	nt	-1%[59 µM]	nt
